Experimental data from publication PMC5540273 (PLoS ONE, 2017).

How the values were obtained:
Conditions in all cases: concentration: 1 μM, replicates: in singlicate; n = 1
EPHA2 = system: EPHA2
EPHA3 = system: EPHA3
EPHA4 = system: EPHA4
EPHA5 = system: EPHA5
EPHA6 = system: EPHA6
EPHA7 = system: EPHA7
EPHA8 = system: EPHA8
EPHB1 = system: EPHB1
EPHB2 = system: EPHB2
EPHB3 = system: EPHB3
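Also: KINOMEscan kinase panel screen.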

SMILES	%Inh (EPHA2)	%Inh (EPHA3)	%Inh (EPHA4)	%Inh (EPHA5)	%Inh (EPHA6)	%Inh (EPHA7)	%Inh (EPHA8)	%Inh (EPHB1)	%Inh (EPHB2)	%Inh (EPHB3)
CNc1nc(-c2ccc3c(N)n[nH]c3c2)cc(N2C[C@@H](C(=O)Nc3ccccc3)CC[C@H]2C)n1 [GSK2298859]	0%	18%	8%	0%	0%	1%	5%	0%	0%	9%
COc1cccc(NC(=O)Nc2ccc(C)c(-c3ccc(C(=O)Nc4ccncc4)cc3)c2)c1 [GSK1398474]	1%	5%	15%	2%	13%	13%	25%	10%	4%	18%
Cc1nccc(-c2c(-c3ccc(F)cc3)ncn2CCCN2CCOCC2)n1.Cl [SB-282975]	16%	0%	4%	10%	8%	9%	10%	15%	15%	3%
COc1ccc(Nc2nccc(N3CCC(NC(=O)C(C)c4ccc(Cl)cc4)CC3)n2)cc1 (centres unmarked) [GSK1379812]	7%	5%	0%	0%	0%	0%	9%	34%	71%	1%
O=C(Nc1n[nH]c2nc(-c3cccs3)c(Br)cc12)C1CC1 [SB-735297]	0%	0%	1%	0%	17%	0%	8%	0%	0%	0%
CNc1cc(-c2ccc3c(N)n[nH]c3c2)nc(N)n1 [GSK2224810]	0%	27%	0%	0%	0%	0%	0%	23%	0%	4%
Cc1ccc(NC(=O)Nc2ccc(Cl)c(C(F)(F)F)c2)cc1-c1ccc(C(=O)Nc2ccncc2)cc1 [GSK1398470]	17%	19%	7%	7%	20%	15%	26%	23%	17%	19%
Cc1ccc(NC(=O)Nc2ccccc2F)cc1-c1ccc(C(=O)Nc2ccncc2)cc1 [GSK1398477]	31%	17%	40%	14%	31%	19%	52%	27%	12%	22%
COC(=O)C(NC(=O)NC1CCN(c2ccnc(Nc3ccc(F)cc3)n2)C1)c1ccccc1 (centres unmarked) [GSK1379712]	0%	0%	3%	0%	2%	0%	10%	10%	11%	1%
Cl.Cl.Cl.N#Cc1ccc(CCNc2nccc(-c3cccc(CN4CCNCC4)c3)n2)cc1 [GSK2137462]	8%	14%	13%	0%	3%	9%	14%	18%	0%	15%
COc1ccc2cc(-c3nc(-c4ccccc4C(C)C)[nH]c3-c3ccncc3)ccc2c1 [SB-660566]	0%	0%	25%	0%	30%	15%	13%	4%	15%	28%
O=C(Nc1n[nH]c2cc(-c3ccsc3)ccc12)C1CC1 [SB-732932]	0%	13%	0%	3%	6%	0%	0%	0%	0%	7%
CC(=O)c1cccc(NC(=O)NC2CCN(c3ccnc(Nc4ccc(F)cc4)n3)C2)c1 (centres unmarked) [GSK1379710]	0%	19%	6%	0%	7%	6%	14%	8%	11%	7%
Nc1cccc(-c2ccc3c(N)n[nH]c3c2)n1 [GSK2192730]	0%	4%	5%	0%	0%	8%	8%	9%	0%	1%
Fc1ccc(-c2nc3n(c2-c2ccncc2)CCS3)cc1 [GI98581]	12%	0%	0%	10%	19%	4%	11%	9%	15%	19%
Nc1nccc(-c2c(-c3ccc(F)cc3)ncn2C2CCN(Cc3ccccc3)CC2)n1 [SB-219980]	0%	0%	4%	21%	24%	0%	1%	9%	0%	20%
COc1ccc(Nc2nccc(N3CCC(NC(=O)c4cc5ccccc5s4)C3)n2)cc1 (centres unmarked) [GSK1379738]	0%	0%	8%	0%	1%	7%	13%	20%	12%	11%
